# Screening results (PubChem)
# Most compounds without a hit are left out; they make up all but 4.6% or so of the library.
# D1 antagonist: blocks dopamine activation of the human D1 receptor; activity change, negative = inhibition, % at 10 µM; HEK293 TREx D1 cells, calcium flux, dopamine EC80; hits give low values; 360,000 tested, 3.2% active; in the data active = activity change below about -30%; note: % is set by controls: 0 for no effect and ±100 for the full control effect
#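 Compound effects on dopamine-evoked calcium signalling were measured in tetracycline-induced HEK293 Trex D1 cells. Dopamine at EC80 followed a 180 s compound pre-read, and fluorescence was tracked kinetically for 180 s more.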
# D1 PAM: enhances dopamine response at the human D1 receptor; P21728; HEK293 TREx D1 cells, calcium flux, dopamine EC20 potentiation; potentiation, % at 10 µM; 360,000 tested, 0.036% active; in the data active = potentiation above about 30%; note: 0% is about no effect
# TRHR agonist: TRH receptor (human) agonism; TRHR cells, calcium flux fluo-8, FDSS agonist mode; activation, % at 2 µM; 360,000 tested, 0.18% active; AID 493084; note: 0% is about no effect
# Target sequence (P34981 whole entry, looked up): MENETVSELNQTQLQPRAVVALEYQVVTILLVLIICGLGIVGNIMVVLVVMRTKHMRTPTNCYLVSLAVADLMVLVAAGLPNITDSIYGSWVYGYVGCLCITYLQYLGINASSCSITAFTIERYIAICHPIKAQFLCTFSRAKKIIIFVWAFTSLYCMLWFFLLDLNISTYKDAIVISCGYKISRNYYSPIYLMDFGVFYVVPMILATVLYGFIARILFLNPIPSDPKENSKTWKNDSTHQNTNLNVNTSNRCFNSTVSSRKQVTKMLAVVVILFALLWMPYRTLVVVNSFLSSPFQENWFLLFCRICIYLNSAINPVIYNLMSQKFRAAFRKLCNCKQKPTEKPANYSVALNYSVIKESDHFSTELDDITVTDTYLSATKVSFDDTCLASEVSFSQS
#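 Read-out: compound-evoked intracellular calcium rise in TRHR cells, fluo-8 dye, kinetic FDSS fluorescence at 1 s/cycle following a 10-cycle baseline. Cells cultured overnight before dye loading (30 min–1.5 h, RT).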
# TRHR PAM: TRH receptor (human) allosteric enhancement; 360,000 tested, 0.66% active; P34981; enhancement, % at 2 µM; TRHR cells, fluo-8 calcium fluorescence, EC20 TRH enhancement; AID 493056; in the data active = enhancement above about 30%; note: 0% is about no effect
#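 TRHR-expressing cells loaded with fluo-8 calcium dye were read kinetically (ex 480/em 530) during compound addition, then stimulated with an EC20 of TRH (10 nM final). Enhancement of the Gq-mediated intracellular calcium response was scored.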
# D1 agonist: human D1 receptor agonism; activation, % at 2 µM; P21728; HEK293 T-REx D1 cells, calcium flux, agonist mode; 360,000 tested, 1% active; note: 0% is about no effect
#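 Tetracycline-induced HEK293 TREx D1 cells, force-coupled to calcium signalling, were dye-loaded with a no-wash calcium kit. Compound was pin-added after a 10 s baseline. Fluorescence was read kinetically at 1 cycle/s for 180 s, with calcium rises flagged as agonism.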
# * hit, by the source's call; . = no result shown. Cut-off read from the data, not from the text of the source, unless noted: active = activation above about 30%; inactive = the rest.
SMILES,D1 antagonist,D1 PAM,TRHR agonist,TRHR PAM,D1 agonist
COc1cccc(-c2cc(C(F)(F)F)nc(NCCc3ccc(OC)c(OC)c3)n2)c1,-52.8*,0.5,1.1,-4.9,10.7
CCOC(=O)C1CCN(CC(C)(C)NS(=O)(=O)c2ccc(C)cc2)CC1,-0.3,-7.7,-0.6,26.7,5.8
Cc1cc(/C=N/n2cnnc2)c(C)n1-c1ccc(Cl)cc1Cl,-34.9*,-5.3,1.0,-5.9,15.1
C/C(=N\NC(=O)c1ccco1)c1ccc(C(=O)O)s1,6.7,3.4,-0.1,-1.6,5.2
COc1ccc2oc(-c3ccccc3)c(C(=O)N(C)C)c2c1,-70.0*,-1.9,0.3,-0.4,2.0
O=S(=O)(c1ccc(C(F)(F)F)cc1)N1CCN(CCOc2ccccc2)CC1,-38.8*,-3.5,1.1,2.2,18.5
CCCCCc1nnc(NC(=O)c2cccc(S(=O)(=O)N3CCOCC3)c2)s1,-14.6,-2.8,-0.1,5.3,1.3
CCCNC(=O)Cn1c(=O)/c(=C\c2ccc(-c3ccc([N+](=O)[O-])cc3)o2)s/c1=C\C(=O)C(C)(C)C,-83.4*,-7.0,98.0*,-20.9,283.4*
COc1ccc(/C=C(\C#N)C(=O)NCc2ccccc2)cc1O,-4.7,.,0.1,7.2,2.6
Cc1cc(/C=C2\C(=N)N3C(SCc4ccccc4)=NSC3=NC2=O)c(C)n1Cc1ccccc1,2.4,0.6,1.3,-2.5,2.2
COc1ccccc1N=Nc1ccc(O)c2ncccc12,10.5,4.3,-0.7,7.5,0.3
Cc1cc(/C=C2\NC(=S)N(C)C2=O)ccc1N1CCCC1,-45.2*,6.8,141.9*,32.4*,330.8*
O=C(COC(=O)CSc1ccc([N+](=O)[O-])cc1)NCCc1ccccc1,-33.7*,-13.8,-0.6,-0.1,9.5
O=C(Cc1ccc(Cl)cc1)NCC(c1cccs1)S(=O)(=O)c1ccc(F)cc1 (configuration not stated),.,5.1,-0.4,-0.2,3.0
CCOC(=O)C1CCN(C(=O)c2ccc(CNS(=O)(=O)c3ccc(C)cc3)cc2)CC1,-36.6*,-3.6,-0.9,3.5,0.2
Oc1c(C=C2N=c3ccccc3=N2)sc(=S)n1-c1ccc(F)cc1,9.1,3.1,0.1,17.5,2.8
Cc1ccc(NC(=O)CN(C)S(=O)(=O)c2cccs2)cc1C,-10.1,-7.9,-1.0,9.9,9.0
CC(=O)Nc1ccc(S(=O)(=O)NC2(C(F)(F)F)NC(=O)N(CCc3ccc(F)cc3)C2=O)cc1 (configuration not stated),3.7,0.7,-1.9,15.3,0.1
O=C(CN1CCCC1)Nc1nc(-c2ccc3c(c2)CCN3C(=O)c2ccccc2F)cs1,-87.2*,-8.4,-0.2,-4.2,7.9
Cc1c(Cl)ccc2sc(N3CCN(C(=O)CS(=O)(=O)c4ccccc4)CC3)nc12,.,-3.6,-0.4,1.0,49.4*
CC1=C(c2ccc(Cl)cc2)S(=O)(=O)NC1=NCCCN1CCN(c2cc(C)ccc2C)CC1,6.3,-0.5,-0.5,-1.4,-0.2
CCOc1ccc(NC(=O)Cn2cc(C(=O)c3ccc(CC)cc3)c(=O)c3ccc(C)nc32)cc1,4.3,-2.5,-0.9,18.9,2.3
COCCNC(=O)Nc1cc(C(=O)NCc2ccc(C(C)C)cc2)ccc1N1CCCC1,12.5,0.2,-0.9,6.8,0.5
CCOc1ccc(-c2nc(CSCC(=O)NCc3ccc(C)cc3)c(C)o2)cc1,0.3,-2.8,0.2,11.4,5.5
Cc1ccc(N2C(=O)c3ccc(C(=O)N4CCN(Cc5ccccc5)CC4)cc3C2=O)cc1,-47.5*,-5.0,0.3,-6.1,58.5*
SMILES,D1 antagonist,D1 PAM,TRHR agonist,TRHR PAM,D1 agonist
CC(NC(=O)C1CCCN(S(=O)(=O)c2cccs2)C1)c1ccccc1 (configuration not stated),-26.0,-1.4,-0.3,7.1,30.4*
COc1ccc(N2CC(NC(=O)COc3cccc(C)c3)CC2=O)cc1OC (configuration not stated),.,0.2,0.2,-4.8,33.4*
Cc1ccc(NC(=O)c2ccccc2OCC(=O)Nc2ccccc2F)cc1S(=O)(=O)N(C)C,-38.1*,-0.8,1.8,5.7,3.0
COc1ccccc1/C=C/CN1CCC(n2nccc2NC(=O)CCc2ccccc2)CC1,-11.8,-7.8,0.6,7.0,31.1*
Cc1nn2c(=O)cc(COC(=O)c3cccc(NC(=O)c4ccc(C(C)(C)C)cc4)c3)nc2s1,-5.4,-0.5,0.6,1.4,2.0
Cc1ccccc1NC(=O)NCCCN1CCN(c2ccccc2F)CC1,-82.0*,-5.0,0.0,4.9,8.6
O=C(Nc1csc([N+](=O)[O-])c1)Nc1c(Cl)cccc1Cl,-44.9*,-7.1,0.0,0.1,8.8
